The values below come from PubChem BioAssay AID493033 (ICCB-Longwood Screening Facility, Harvard Medical School, 2011).

Each structure is given as a SMILES string. Where “and” joins values, the source holds several entries; their conditions need not be identical. Equal entries are not always repeated. Hit rate of the full screen: of about 100,000 compounds, about 930 (0.93%) were called active. Cut-off read from the data, not from the text of the source: active = inhibition mostly above about 56% (no sharp cut-off); inactive = mostly below about 77%. The list comes from a sample in which actives are over-represented; it also holds similar structures and randomly drawn compounds. A structure can be active in one record and inactive in another.

The target of this test is Salicylate synthase (Mycobacterium tuberculosis (strain CDC 1551 / Oshkosh)) (UniProt P9WFX0). The test is described as follows: inhibitors of M. tuberculosis MbtI – biochemical, fluorescence intensity, primary screen (AID 493033). The following applies: purified MbtI enzyme, fluorescence intensity read-out, stronger effect = higher value, concentration not given here.
Salicylate synthase (Mycobacterium tuberculosis (strain CDC 1551 / Oshkosh)), sequence (P9WFX0 whole entry, looked up): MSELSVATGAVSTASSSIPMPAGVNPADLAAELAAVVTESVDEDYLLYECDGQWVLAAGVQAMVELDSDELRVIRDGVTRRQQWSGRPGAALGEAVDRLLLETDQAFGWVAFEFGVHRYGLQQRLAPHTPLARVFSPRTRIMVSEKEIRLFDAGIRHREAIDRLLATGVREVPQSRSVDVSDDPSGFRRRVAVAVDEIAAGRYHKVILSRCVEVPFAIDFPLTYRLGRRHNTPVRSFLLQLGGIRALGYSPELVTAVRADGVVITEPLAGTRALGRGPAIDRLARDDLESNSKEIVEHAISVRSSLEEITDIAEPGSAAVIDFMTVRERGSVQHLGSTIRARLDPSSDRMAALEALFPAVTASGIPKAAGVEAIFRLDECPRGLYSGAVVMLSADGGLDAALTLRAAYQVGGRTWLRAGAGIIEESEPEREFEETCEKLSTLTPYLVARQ
For orientation: inhibition means the change of the read-out against control, counted positive when it falls. Take `CCCN(CC1CC1)Cn1c(=S)sc2ccccc21`: the inhibition was 65.8% (active).

On to `O=C(O)CCCN1C(=O)/C(=C2\SC(=S)N(CCCC(=O)O)C2=O)SC1=S`, for which the inhibition was 88.5% (active). For the compound `O=C(Nc1cccc(Br)c1)C1CC(=O)N(C2CCCC2)C1` (stereo unspecified), the inhibition was -4.55% (inactive).

Turning to `COc1cccc(C(=O)Nc2ccc(N3CCCC3)cc2)c1`, the inhibition is -7% (inactive). As for `CCc1nc2cccnc2n1-c1ccc(CC(=O)NCCN2CCOCC2)cc1`, the figure is 2.4% (inactive); as for `Cc1ccccc1NC(=O)CSC(=O)c1ccccc1`, 75% (active); as for `CC1=C(C(=O)OC2CCCC2)C(c2cc3c(cc2Cl)OCO3)C2=C(CCCC2=O)N1` (stereo unspecified), 116% (inactive).

`COc1ccc(Cc2nnc(SCC(=O)Nc3ccc(S(=O)(=O)N4CCCCCC4)cc3)o2)cc1`: the inhibition is -15.5% (inactive). For the compound `CCOC(=O)c1c(N)sc2c1CC(C)(C)OC2`, the inhibition was 64.8% (inactive). Regarding `Cn1cccc1/C=C1\C(=O)NC(=S)N(c2ccccc2)C1=O`, the inhibition was 18.1% (inactive). For `O=C(c1ccco1)N1CCN(C(=O)c2cnn(-c3ccccc3)c2-n2cccc2)CC1`, the inhibition was -6.6% (inactive). `CC(C)n1c(-c2ccncc2)n[nH]c1=S`: the inhibition is 93.6% (active).

On to `S=C(Cc1ccccc1)N1CCCCC1`, for which the inhibition was 29.6% (inactive). Take `CCN(Cc1nc(-c2ccc(OC)c(OC)c2)no1)C(=O)CCC1CCCCC1`: the inhibition is -0.6% (inactive). On to `C=CCn1c(SCC(=O)c2ccc(N(C)S(C)(=O)=O)cc2)nnc1C1CCCCC1`, for which the inhibition was 0.8% (inactive). For `O=C(CSc1nnc(-c2cccs2)n1-c1ccccc1)OC1CCS(=O)(=O)C1` (stereo unspecified), the inhibition was -45% (inactive). With `Cc1cc(C)nc(SCc2nnc(SCC(=O)N3c4ccccc4Sc4ccc(Cl)cc43)o2)n1`, the inhibition was -20.7% (inactive).

On to `N#Cc1ccc(NC(=O)CSc2ncn[nH]2)cc1`, for which the inhibition was 15.7% (inactive). Take `S=C(c1ccc(-c2ccccc2)o1)N1CCCCC1`: the inhibition was 102% (active).

With `S=c1[nH]nc(COc2ccccc2)o1`, the inhibition is 64% (active) and 19.4% (inactive). As to `COc1cc(OC)cc(C(=O)NC(C(=O)N2CCC2)C(C)C)c1` (stereo unspecified), the inhibition was -3.25% (inactive). As for `Cc1ccc2[nH]c3c(c2c1)CCCC3O` (stereo unspecified), the figure is 53.3% (inactive); as for `CC(=O)OC1=C(Sc2ccc(Cl)cc2)C(=O)CCC1`, 59.8% (active). As to `CCOc1ccc2c(c1)sc1nc(=O)n(-c3ccccc3)c(=O)n12`, the inhibition is 3.85% (inactive). Under `COc1cc(C#N)ccc1Oc1nc(CN2CCOCC2)nc2scc(-c3cccs3)c12` stands 18.1% (inactive); under `COCCCn1cc(C(=O)c2cc(F)ccc2O)cc(C#N)c1=O`, 0.95% (inactive); under `c1ccc(C(N2CCOCC2)N2CCOCC2)cc1`, -2.5% (inactive).

`Cc1cccc(NC(=O)CCn2c(=O)oc3ccccc32)c1`: the inhibition is 3% (inactive).

On to `COc1ccc(OCCCC(=O)NNc2ccccc2)cc1`, for which the inhibition was -1.15% (inactive). Regarding `O=c1[nH][nH]c(=O)c2cc(N3CCCC3)ccc12`, the inhibition is -10.9% (inactive). For `COc1ccccc1C(=O)CSc1cccc[n+]1[O-]`, the inhibition is -9.25% (inactive).

For the compound `COC(=O)c1ccc(C(=O)Nc2cc(Cl)ccc2Cl)cc1N`, the inhibition is -179% (inactive).

Take `CCOC(=O)c1c(-n2cnnn2)sc(C)c1C`: the inhibition was 589% [above what the read-out allows, likely interference] (inactive). As for `O=C(CCC(=O)N1CCCCc2ccccc21)NC1CCCC1`, the inhibition is -4.6% (inactive).

As to `Cc1ccc(Cl)cc1N1CCN(C(=O)/C=C/c2ccc(S(=O)(=O)NCc3ccco3)cc2)CC1`, the inhibition is 5.7% (inactive). For the compound `Cc1cc(C)nc(NNC(=S)Nc2ccc(S(=O)(=O)N3CCOCC3)cc2)n1`, the inhibition was 54.5% (inactive).

For `CSc1cc(-c2ccc(F)cc2)nn1S(=O)(=O)c1cccc(C(F)(F)F)c1`, the inhibition was -4.6% (inactive). As to `S=c1[nH]nc(-c2ccncc2)n1/N=C/c1cccnc1`, the inhibition is -6.8% (inactive) and -8.55% (inactive). In the case of `CC(=O)NC(c1ccccc1)c1ccc2cccnc2c1O` (stereo unspecified), the inhibition is -4.35% (inactive). As to `Cc1nc(SCC(=O)c2ccc(NS(C)(=O)=O)cc2)n(C2CCCCC2)c1C`, the inhibition was -5.8% (inactive). For the compound `O=C(O)CCCN1C(=O)c2ccccc2Sc2ncccc21`, the inhibition is 4.25% (inactive).

Turning to `CC(C)(C)c1nc(=S)[nH][nH]1`, the inhibition was 59.2% (active). Take `O=C(CSc1ccc(Cl)cc1)N1CCc2ccccc21`: the inhibition was -9.4% (inactive). In the case of `N#C/C(=N\Nc1ccccc1)C(=O)C1CC1`, the inhibition is 97% (active).

On to `CCOC(=O)c1cc(S(=O)(=O)NC2CCCc3ccccc32)cn1C` (stereo unspecified), for which the inhibition is -4.15% (inactive).

In the case of `O=C(O)C1CCC(CNCc2cccc(Br)c2)CC1` (stereo unspecified), the inhibition was -9.65% (inactive). In the case of `Cc1occc1-c1nnc2n1N=C(c1ccc(-c3cc(Cl)ccc3Cl)o1)CS2`, the inhibition was 98% (active). Under `O=C(CNCc1ccc2c(c1)OCO2)NCc1ccc2c(c1)OCO2` stands 7.9% (inactive); under `CNC(=O)c1cc2c(n(-c3ccccc3)c1=O)CC(C)(C)CC2=O`, 72.9% (inactive). As to `O=C(O)Cc1cn(-c2ccccc2)nc1-c1cccs1`, the inhibition is -32.5% (inactive). Under `N#CCCn1cnc2ccccc21` stands -6.55% (inactive); under `COc1ccc(-c2nc3sc(-c4ccc(OC)cc4)nc3s2)cc1`, 84.3% (active). On to `CCOc1ccc2[nH]c(=S)sc2c1`, for which the inhibition was 81.3% (active).

`O=C1CN(C(=O)C2COc3ccccc3O2)c2ccccc2N1` (stereo unspecified): the inhibition was -23.2% (inactive). Consider `COC(=O)c1cccc(OCC(O)CNC2CCN(Cc3ccccc3)CC2)c1` (stereo unspecified), for which the inhibition is 12.9% (inactive). Regarding `O=C1C=CC(=O)N1Cc1ccc(Cl)cc1`, the inhibition was 71.7% (active). Under `C/C(=N/NC(=O)CCc1ccccc1)C1CC1` stands -4.85% (inactive).

For the compound `COc1ccc(C2Nn3c(C)nnc3SC2C(=O)N2CCCC2)cc1` (stereo unspecified), the inhibition was -6.35% (inactive). In the case of `CCn1cnc2cc(NCc3ccccn3)ccc21`, the inhibition was -5.05% (inactive). Take `CC(OC(=O)c1ccccc1NS(=O)(=O)c1ccc2[nH]c(=O)[nH]c2c1)C(=O)N1CCCCC1` (stereo unspecified): the inhibition was -42.9% (inactive). Consider `O=C(NCCCN1CCCC1)C1CCN(c2nc3ccccc3n3cccc23)CC1`, for which the inhibition was -7.35% (inactive).

As to `O=C(C1=Cc2sc3c(c2CS1)CCCC3)N1CCCC1`, the inhibition was 98.8% (active). For `O=C(c1ccc(Cl)cc1)N1CCCC1`, the inhibition was -5.1% (inactive). As for `N#CSc1ccc(N2CCCCC2)cc1`, the inhibition is 21.2% (inactive). Under `CCOc1cc2c(cc1OCC)C(CC(=O)O)N(C(=O)Nc1ccc(OC)cc1)CC2` (stereo unspecified) stands 26.9% (inactive); under `c1ccc(Cc2nn3c(Cn4cnc5ccccc54)nnc3s2)cc1`, 65.2% (active). As for `CCCCn1c2c(c(=O)n(C)c1=O)C(c1ccc(OC)cc1)C1=C(CCCC1=O)N2` (stereo unspecified), the figure is -21% (inactive); as for `NC(=S)CC(=O)NCc1ccccc1`, 65.2% (inactive). As for `CC(NC(=O)c1ccccc1NC(=O)c1ccco1)C(=O)NN(c1ccccc1)c1ccccc1` (stereo unspecified), the figure is 31.5% (inactive); as for `N#Cc1c(-c2c(O)[nH]c3ccccc23)c2c(-c3ccncc3)[nH]nc2oc1=N`, -1.15% (inactive).

Regarding `CCc1c(C)sc2nc(CC(=O)N3CCOCC3)[nH]c(=O)c12`, the inhibition was -33.3% (inactive). In the case of `O=C1CSc2ccccc2N1Cc1ccc(Cl)cc1`, the inhibition was -5.75% (inactive). On to `Oc1c(C(Nc2ccccn2)c2cccnc2)ccc2cccnc12` (stereo unspecified), for which the inhibition was 28.4% (inactive). In the case of `O=c1ccc(-c2ccc(S(=O)(=O)Nc3ccccc3)o2)n[nH]1`, the inhibition is 1.95% (inactive). Take `O=C(CSc1nnc2n1CCCCC2)N(Cc1cccs1)c1ccc2c(c1)OCCO2`: the inhibition was -10.9% (inactive). Under `Cn1c(SCc2nc(-c3cccs3)no2)nnc1-c1ccncc1` stands -11.6% (inactive); under `CCOC(=O)c1cc(-c2ccccc2)no1`, -8.95% (inactive).

Regarding `COCCn1cnc2ccccc21`, the inhibition was -7.65% (inactive). For the compound `COc1ccccc1-c1nnc(Cc2ccc(F)cc2Cl)o1`, the inhibition is -4.2% (inactive).

As to `COc1ccccc1Nc1nc2c(S(=O)(=O)c3c(C)cc(C)cc3C)nnn2c2ccccc12`, the inhibition is 3.35% (inactive).

Regarding `COC(=O)c1cccc(Cn2nc(C)c(Cl)c2C)c1`, the inhibition is -1.2% (inactive).

For the compound `O=C1C=CC(=O)N1c1ccc(N2CCCCC2)cc1`, the inhibition was 99.7% (active). Turning to `CC1CC(=O)Nc2ccccc2N1C(=O)CSc1ccccn1` (stereo unspecified), the inhibition was -3.2% (inactive). On to `NC1=NC(=O)C(Cc2cccc(Cl)c2)S1` (stereo unspecified), for which the inhibition is 0.55% (inactive). `O=C1CSC2=NC3=C(CCCC3=C3SCCCS3)C(c3ccccc3)N12` (stereo unspecified): the inhibition is -4.55% (inactive). `O=c1cc(-c2ccccc2)sc2ccc(Cl)cc12`: the inhibition was -0.1% (inactive).

Take `CC(C)(C)c1ccc(CSc2nc3c(c(=O)[nH]2)CCC3)cc1`: the inhibition is 81.7% (active). For `S=c1[nH]nc(Nc2ccccc2)s1`, the inhibition is 99.7% (active). In the case of `Cc1ccc(-c2nnc(SCc3c(C)cc(C)cc3C)o2)cc1`, the inhibition was -3.75% (inactive). Turning to `CSc1ncnc2sc(-c3ccccc3)cc12`, the inhibition is -44.5% (inactive). On to `C=C(C)CNC(=S)N1CCNCC1`, for which the inhibition was -14.4% (inactive). `NCCc1ccc(Cl)cc1`: the inhibition is -11.3% (inactive). Under `CCN(CC)c1ccc(C=C(C#N)C#N)c(OC(C)=O)c1` stands -99.2% (inactive); under `CCOC(=O)CSc1ccccn1`, 81.9% (active); under `Cc1occc1-c1nnc2sc(Cc3cccc4ccccc34)nn12`, 79.1% (inactive). As for `COc1ccc(OC)c(NC(=O)CCN2CCC(C)CC2)c1`, the figure is -19.2% (inactive); as for `CC1=C(C(=O)Nc2cccc(C(F)(F)F)c2)C(c2ccc3c(c2)OCO3)NC(=O)N1` (stereo unspecified), 5.1% (inactive).

For the compound `Cc1noc(C)c1COc1ccc(C(=O)OCCN2C(=O)c3ccccc3C2=O)cc1`, the inhibition is -17.5% (inactive). `COc1ccc(-c2nnc(SCC(=O)NC3CCCc4ccccc43)o2)cc1OC` (stereo unspecified): the inhibition is -3.65% (inactive). As to `O=C(/C=C\c1cn(-c2ccccc2)nc1-c1cccs1)N1CCOCC1`, the inhibition is -50.8% (inactive). Consider `N/C(COc1ccccc1)=N\O`, for which the inhibition is -4.9% (inactive).

With `COc1ccc(CC(=O)Nc2ccccc2)cc1`, the inhibition is -14.4% (inactive). Turning to `Cc1csc(/C(C#N)=N/OC(=O)c2ccco2)n1`, the inhibition was 6.4% (inactive). Under `O=C(CSc1nc(-c2ccccc2)nc2c1CCCC2)N/N=C/c1ccco1` stands -6.4% (inactive); under `Fc1ccc(NC(=S)N2CCN=C2Nc2ccc(F)cc2)cc1`, 72.3% (active).

For the compound `O=C(c1ccco1)N1CCCCCCC1`, the inhibition is -14.8% (inactive).
